# Measurements taken from ChEMBL document CHEMBL1961873, “Compounds: GSK PKIS; Assays: Nanosyn kinase panel” (2012).
# Assays:
# [1] = biological target: Sphingosine kinase 1 (Homo sapiens) (UniProt Q9NYA1); conditions: at 1 µM;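 also: mean SPHK1 inhibition value reported from the GSK PKIS kinase panel screen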
# [2] = biological target: T1, Sphingosine kinase 2 (Homo sapiens) (UniProt Q9NRA0); conditions: at 0.1 µM
# T1 sequence (whole entry): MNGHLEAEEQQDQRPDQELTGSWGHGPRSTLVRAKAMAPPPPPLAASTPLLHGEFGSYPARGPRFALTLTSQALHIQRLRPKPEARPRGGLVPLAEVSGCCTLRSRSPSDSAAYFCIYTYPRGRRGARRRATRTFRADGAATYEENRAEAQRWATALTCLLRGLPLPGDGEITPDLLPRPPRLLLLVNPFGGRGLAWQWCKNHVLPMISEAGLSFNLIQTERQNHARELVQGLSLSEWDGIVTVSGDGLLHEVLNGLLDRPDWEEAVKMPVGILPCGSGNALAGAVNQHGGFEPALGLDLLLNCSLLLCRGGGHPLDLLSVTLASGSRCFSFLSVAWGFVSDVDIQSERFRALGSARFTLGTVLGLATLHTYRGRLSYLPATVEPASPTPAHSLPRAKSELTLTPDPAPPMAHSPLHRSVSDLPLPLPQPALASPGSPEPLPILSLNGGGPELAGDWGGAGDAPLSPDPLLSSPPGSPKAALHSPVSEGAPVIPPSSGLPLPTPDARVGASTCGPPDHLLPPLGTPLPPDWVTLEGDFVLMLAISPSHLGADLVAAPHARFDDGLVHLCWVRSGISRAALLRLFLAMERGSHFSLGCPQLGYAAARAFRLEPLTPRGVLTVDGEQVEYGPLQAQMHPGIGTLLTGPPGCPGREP
# [3] = biological target: T1, Sphingosine kinase 2 (Homo sapiens); conditions: at 1 µM
# [4] = biological target: Casein kinase II subunit alpha (Homo sapiens) (UniProt P68400); conditions: at 0.1 µM
# [5] = biological target: Casein kinase II subunit alpha (Homo sapiens) (UniProt P68400); conditions: at 1 µM
# [6] = biological target: T2, Inhibitor of nuclear factor kappa-B kinase subunit alpha (Homo sapiens) (UniProt O15111); conditions: at 0.1 µM
# T2 sequence (whole entry): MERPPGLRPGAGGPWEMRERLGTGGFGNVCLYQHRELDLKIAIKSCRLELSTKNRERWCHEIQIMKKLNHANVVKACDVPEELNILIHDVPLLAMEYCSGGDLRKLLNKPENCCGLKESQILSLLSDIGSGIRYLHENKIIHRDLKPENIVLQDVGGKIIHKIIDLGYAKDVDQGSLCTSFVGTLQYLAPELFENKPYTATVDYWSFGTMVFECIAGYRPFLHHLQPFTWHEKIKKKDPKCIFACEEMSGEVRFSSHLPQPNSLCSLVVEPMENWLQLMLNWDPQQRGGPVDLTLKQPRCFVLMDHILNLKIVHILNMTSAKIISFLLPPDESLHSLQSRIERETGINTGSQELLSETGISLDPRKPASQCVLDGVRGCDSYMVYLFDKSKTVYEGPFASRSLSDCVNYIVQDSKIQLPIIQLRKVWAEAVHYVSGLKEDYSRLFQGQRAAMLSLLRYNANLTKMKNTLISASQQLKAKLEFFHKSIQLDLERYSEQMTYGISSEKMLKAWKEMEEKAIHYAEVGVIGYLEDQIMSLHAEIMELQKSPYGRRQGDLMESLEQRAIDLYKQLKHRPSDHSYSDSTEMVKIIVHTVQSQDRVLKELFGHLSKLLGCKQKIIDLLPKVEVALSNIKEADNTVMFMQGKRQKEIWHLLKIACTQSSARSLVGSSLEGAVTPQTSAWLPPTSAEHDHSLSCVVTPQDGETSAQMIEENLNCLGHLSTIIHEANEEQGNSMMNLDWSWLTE
# [7] = biological target: T2, Inhibitor of nuclear factor kappa-B kinase subunit alpha (Homo sapiens); conditions: at 1 µM
# [8] = biological target: T3, Inhibitor of nuclear factor kappa-B kinase subunit beta (Homo sapiens) (UniProt O14920); conditions: at 0.1 µM
# T3 sequence (whole entry): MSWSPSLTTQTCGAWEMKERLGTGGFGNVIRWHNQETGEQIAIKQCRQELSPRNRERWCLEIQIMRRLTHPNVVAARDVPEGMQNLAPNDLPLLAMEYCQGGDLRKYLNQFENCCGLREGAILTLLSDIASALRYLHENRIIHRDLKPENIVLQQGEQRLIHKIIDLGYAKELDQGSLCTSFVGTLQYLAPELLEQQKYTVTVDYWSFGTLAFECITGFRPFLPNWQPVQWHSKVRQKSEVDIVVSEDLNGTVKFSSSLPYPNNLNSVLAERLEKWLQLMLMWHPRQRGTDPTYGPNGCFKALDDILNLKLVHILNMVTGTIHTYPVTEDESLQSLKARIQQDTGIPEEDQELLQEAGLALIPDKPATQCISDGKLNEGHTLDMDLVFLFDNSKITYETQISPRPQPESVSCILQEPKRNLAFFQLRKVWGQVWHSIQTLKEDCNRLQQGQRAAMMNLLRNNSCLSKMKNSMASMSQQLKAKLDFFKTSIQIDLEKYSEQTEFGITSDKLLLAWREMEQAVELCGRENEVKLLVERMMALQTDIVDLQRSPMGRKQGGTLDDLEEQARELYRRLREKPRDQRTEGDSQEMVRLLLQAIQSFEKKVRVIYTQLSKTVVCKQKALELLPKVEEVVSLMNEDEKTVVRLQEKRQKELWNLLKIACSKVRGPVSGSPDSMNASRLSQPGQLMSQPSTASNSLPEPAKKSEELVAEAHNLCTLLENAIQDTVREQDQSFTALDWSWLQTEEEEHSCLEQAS
# [9] = biological target: T3, Inhibitor of nuclear factor kappa-B kinase subunit beta (Homo sapiens); conditions: at 1 µM
# [10] = biological target: T4, Inhibitor of nuclear factor kappa-B kinase subunit epsilon (Homo sapiens) (UniProt Q14164); conditions: at 0.1 µM
# T4 sequence (whole entry): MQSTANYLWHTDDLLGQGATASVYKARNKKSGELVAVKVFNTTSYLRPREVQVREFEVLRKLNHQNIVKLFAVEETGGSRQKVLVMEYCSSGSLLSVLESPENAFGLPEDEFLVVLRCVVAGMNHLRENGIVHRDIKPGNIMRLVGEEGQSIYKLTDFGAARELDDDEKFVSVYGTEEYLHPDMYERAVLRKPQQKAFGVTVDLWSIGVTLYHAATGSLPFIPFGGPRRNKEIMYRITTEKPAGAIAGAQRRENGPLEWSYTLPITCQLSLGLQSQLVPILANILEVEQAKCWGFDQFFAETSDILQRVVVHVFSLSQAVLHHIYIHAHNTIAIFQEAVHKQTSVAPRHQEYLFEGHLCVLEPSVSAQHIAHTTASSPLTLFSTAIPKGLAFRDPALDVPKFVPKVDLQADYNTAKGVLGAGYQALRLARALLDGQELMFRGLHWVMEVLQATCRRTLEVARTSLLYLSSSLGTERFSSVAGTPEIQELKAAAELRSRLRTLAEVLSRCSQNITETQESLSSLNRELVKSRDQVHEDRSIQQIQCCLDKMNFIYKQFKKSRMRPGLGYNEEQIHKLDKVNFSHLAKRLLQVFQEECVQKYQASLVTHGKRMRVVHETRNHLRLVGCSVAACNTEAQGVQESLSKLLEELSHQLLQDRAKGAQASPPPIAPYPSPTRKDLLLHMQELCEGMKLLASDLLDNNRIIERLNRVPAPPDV
# [11] = biological target: T4, Inhibitor of nuclear factor kappa-B kinase subunit epsilon (Homo sapiens); conditions: at 1 µM
# [12] = biological target: T5, Serine/threonine-protein kinase Nek1 (Homo sapiens) (UniProt Q96PY6); conditions: at 0.1 µM
# T5 sequence (whole entry): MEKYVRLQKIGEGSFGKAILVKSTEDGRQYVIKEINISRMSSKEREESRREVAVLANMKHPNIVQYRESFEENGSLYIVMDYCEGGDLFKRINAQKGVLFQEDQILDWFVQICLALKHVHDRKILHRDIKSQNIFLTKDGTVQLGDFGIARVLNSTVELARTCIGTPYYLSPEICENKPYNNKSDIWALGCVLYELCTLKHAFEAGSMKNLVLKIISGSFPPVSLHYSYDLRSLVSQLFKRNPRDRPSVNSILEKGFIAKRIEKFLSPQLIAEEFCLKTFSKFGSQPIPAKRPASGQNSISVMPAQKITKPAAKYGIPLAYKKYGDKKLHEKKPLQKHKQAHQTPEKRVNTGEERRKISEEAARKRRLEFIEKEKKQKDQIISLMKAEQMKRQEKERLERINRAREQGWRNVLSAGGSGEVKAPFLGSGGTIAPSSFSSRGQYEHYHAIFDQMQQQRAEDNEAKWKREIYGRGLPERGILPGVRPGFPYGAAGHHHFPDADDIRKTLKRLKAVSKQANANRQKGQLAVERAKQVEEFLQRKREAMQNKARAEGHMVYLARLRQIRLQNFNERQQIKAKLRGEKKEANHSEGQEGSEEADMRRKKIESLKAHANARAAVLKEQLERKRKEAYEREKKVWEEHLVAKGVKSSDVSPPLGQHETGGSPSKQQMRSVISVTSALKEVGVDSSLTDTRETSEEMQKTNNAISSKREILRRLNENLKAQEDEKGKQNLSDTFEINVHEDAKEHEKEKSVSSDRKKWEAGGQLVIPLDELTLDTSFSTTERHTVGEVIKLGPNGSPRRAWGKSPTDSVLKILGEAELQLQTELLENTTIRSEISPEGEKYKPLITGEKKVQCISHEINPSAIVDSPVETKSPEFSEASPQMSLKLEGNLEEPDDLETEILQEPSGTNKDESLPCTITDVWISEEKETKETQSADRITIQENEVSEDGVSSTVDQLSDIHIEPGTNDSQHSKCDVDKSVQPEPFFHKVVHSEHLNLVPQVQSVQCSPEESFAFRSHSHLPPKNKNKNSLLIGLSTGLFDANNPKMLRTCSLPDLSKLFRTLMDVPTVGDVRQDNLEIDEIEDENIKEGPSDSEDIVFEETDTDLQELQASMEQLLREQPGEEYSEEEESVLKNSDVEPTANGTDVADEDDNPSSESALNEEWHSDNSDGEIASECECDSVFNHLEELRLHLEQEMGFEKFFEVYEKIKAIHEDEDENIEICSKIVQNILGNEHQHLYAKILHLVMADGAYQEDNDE
# [13] = biological target: T5, Serine/threonine-protein kinase Nek1 (Homo sapiens); conditions: at 1 µM
# [14] = biological target: T6, Serine/threonine-protein kinase Nek2 (Homo sapiens) (UniProt P51955); conditions: at 0.1 µM
# T6 sequence (whole entry): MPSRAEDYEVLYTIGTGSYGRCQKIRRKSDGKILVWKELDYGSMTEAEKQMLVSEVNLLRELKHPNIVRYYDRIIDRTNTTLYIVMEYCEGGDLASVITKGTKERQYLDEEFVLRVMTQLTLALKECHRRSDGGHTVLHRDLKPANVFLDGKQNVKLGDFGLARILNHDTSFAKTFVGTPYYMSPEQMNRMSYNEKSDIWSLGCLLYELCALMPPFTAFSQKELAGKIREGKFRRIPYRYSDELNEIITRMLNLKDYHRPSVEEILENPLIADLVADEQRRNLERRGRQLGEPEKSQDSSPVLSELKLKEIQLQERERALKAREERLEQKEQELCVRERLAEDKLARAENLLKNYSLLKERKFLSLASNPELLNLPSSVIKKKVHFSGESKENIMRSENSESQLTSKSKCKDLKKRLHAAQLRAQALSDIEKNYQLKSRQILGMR
# [15] = biological target: T6, Serine/threonine-protein kinase Nek2 (Homo sapiens); conditions: at 1 µM
# [16] = biological target: Serine/threonine-protein kinase Nek6 (Homo sapiens) (UniProt Q9HC98); conditions: at 0.1 µM
# [17] = biological target: Serine/threonine-protein kinase Nek6 (Homo sapiens) (UniProt Q9HC98); conditions: at 1 µM
# [18] = biological target: Serine/threonine-protein kinase Nek7 (Homo sapiens) (UniProt Q8TDX7); conditions: at 0.1 µM
# [19] = biological target: Serine/threonine-protein kinase Nek7 (Homo sapiens) (UniProt Q8TDX7); conditions: at 1 µM
# [20] = biological target: T7, Serine/threonine-protein kinase Nek9 (Homo sapiens) (UniProt Q8TD19); conditions: at 0.1 µM;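 also: reported value is the mean percent inhibition of NEK9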
# T7 sequence (whole entry): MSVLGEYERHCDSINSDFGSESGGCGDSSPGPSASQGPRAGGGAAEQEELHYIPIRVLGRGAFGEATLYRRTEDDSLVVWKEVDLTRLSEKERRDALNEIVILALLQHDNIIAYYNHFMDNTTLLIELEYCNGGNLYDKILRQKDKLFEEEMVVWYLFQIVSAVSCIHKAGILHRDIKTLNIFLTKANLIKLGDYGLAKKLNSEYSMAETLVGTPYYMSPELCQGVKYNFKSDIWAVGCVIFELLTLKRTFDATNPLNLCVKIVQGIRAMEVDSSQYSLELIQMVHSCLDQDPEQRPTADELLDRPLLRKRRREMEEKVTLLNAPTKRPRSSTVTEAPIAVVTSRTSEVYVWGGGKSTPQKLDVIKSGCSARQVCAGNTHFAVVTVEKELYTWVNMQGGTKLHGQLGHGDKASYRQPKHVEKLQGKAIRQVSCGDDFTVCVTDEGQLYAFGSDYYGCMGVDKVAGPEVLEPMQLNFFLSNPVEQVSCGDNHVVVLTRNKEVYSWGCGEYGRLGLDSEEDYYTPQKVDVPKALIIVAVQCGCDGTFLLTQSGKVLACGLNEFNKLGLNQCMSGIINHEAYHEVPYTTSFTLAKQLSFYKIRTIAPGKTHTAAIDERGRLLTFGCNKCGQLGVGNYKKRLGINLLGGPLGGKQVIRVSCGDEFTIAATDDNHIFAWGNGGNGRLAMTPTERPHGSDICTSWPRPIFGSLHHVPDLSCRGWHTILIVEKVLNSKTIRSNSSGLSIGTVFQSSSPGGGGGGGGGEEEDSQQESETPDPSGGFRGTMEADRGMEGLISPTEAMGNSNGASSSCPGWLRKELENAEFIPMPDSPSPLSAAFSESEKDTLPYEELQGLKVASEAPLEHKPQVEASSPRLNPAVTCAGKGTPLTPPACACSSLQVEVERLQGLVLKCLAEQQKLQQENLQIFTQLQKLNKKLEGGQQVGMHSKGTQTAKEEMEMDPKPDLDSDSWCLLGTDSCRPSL
# Sequence of Casein kinase II subunit alpha (Homo sapiens) (P68400 whole entry, looked up): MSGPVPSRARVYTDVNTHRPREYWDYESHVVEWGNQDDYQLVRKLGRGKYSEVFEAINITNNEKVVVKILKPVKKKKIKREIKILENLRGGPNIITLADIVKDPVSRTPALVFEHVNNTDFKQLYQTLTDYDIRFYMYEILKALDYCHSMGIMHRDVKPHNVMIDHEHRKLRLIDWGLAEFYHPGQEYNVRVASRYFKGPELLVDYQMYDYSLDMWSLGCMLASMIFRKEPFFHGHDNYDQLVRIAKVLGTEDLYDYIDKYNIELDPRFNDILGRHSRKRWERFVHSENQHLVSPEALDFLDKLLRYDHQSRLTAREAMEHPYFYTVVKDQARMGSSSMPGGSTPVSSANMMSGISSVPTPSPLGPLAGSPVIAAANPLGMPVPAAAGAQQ
# Sequence of Serine/threonine-protein kinase Nek7 (Homo sapiens) (Q8TDX7 whole entry, looked up): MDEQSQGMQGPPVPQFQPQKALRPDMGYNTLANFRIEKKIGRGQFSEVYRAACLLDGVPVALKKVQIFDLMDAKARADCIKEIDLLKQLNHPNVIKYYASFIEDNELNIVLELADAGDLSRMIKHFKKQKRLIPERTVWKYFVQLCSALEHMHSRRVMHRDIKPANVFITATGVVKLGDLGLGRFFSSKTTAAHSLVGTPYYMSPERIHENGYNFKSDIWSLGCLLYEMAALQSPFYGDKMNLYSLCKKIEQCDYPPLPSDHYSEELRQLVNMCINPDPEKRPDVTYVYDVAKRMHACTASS
# Sequence of Serine/threonine-protein kinase Nek6 (Homo sapiens) (Q9HC98 whole entry): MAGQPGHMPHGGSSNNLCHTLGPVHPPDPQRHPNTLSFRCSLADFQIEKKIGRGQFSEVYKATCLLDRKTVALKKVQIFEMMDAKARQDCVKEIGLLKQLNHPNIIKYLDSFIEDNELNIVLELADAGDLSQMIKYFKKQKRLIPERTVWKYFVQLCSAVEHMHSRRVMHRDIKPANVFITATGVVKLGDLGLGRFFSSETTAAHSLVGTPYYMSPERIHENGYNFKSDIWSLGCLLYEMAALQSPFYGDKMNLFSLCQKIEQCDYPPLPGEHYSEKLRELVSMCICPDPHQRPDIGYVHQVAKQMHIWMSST
# Sequence of Sphingosine kinase 1 (Homo sapiens) (Q9NYA1 whole entry): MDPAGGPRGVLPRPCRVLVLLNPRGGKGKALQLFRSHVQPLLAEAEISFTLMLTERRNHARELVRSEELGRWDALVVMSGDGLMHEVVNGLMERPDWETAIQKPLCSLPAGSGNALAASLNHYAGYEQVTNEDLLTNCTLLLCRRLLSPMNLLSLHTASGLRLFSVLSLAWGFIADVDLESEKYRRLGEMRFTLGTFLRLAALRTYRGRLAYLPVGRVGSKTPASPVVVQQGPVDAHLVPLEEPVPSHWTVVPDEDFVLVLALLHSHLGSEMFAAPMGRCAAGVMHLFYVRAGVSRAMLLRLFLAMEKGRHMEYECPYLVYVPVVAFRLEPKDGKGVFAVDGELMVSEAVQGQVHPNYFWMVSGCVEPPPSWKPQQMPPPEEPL
Structure (SMILES),inhibition [1] [%],inhibition [2] [%],inhibition [3] [%],inhibition [4] [%],inhibition [5] [%],inhibition [6] [%],inhibition [7] [%],inhibition [8] [%],inhibition [9] [%],inhibition [10] [%],inhibition [11] [%],inhibition [12] [%],inhibition [13] [%],inhibition [14] [%],inhibition [15] [%],inhibition [16] [%],inhibition [17] [%],inhibition [18] [%],inhibition [19] [%],inhibition [20] [%]
Nc1nc(-c2ccccn2)c(-c2ccc3ncccc3n2)s1,-3.49,-0.63,-3.19,2.62,10.1,4.74,9.42,4.18,4.54,3.83,5.46,2.32,4.91,3.61,2.7,3.95,1.16,3.03,2.77,6.33
CS(=O)(=O)CCNCc1ccc(-c2ccc3ncnc(Nc4ccc(OCc5ccccc5)c(Cl)c4)c3c2)o1,2.51,1.2,-1.85,-1.12,1.71,-2.26,2.45,-1.73,0.03,0.17,-0.15,1.25,2.81,1.61,0.43,3.37,-1.04,0.02,2.5,-1.85
